Results on 40 compounds are retold here after PubChem BioAssay (Tox21).

“And” between values parts separate entries of the source, which are not always exact repeats. Equal entries are not always repeated. Results filed as inconclusive are left out. Where a call stands in place of a potency, no number is given. The source holds several records for some structures; these can differ, active in one and inactive in another. The source made the active and inactive calls. Calls follow the shape of the dose curve; as a rule, active = well fitted cell-killing curve with a large enough effect in the repeat runs; inconclusive = weak or mixed curves, or effect the other way; inactive = flat fitted curve, though single readings scatter.
Potency is read from the fitted curve at half-maximal effect.

This assay can be described thus: Caspase-3/7 induction in HepG2 cells by small molecules, qHTS cell viability counter screen (AID 1346981). Also: nearly all actives have a fitted effect of over 30% in size. The conditions noted are these: CellTiter-Fluor fluorescence, 17 h; series mostly up to 92.4 µM; activity change, negative = cytotoxicity: at the top concentration. The source says:
U.S. Tox21 Program National Center for Advancing Translational Sciences [NCATS] NIH Chemical Genomics Center [NCGC] U.S. Environmental Protection Agency [EPA] National Institutes of Environmental Health Sciences [NIEHS] National Toxicology Program [NTP] U.S. Food and Drug Administration [FDA] Tox21 Assay Overview: Apoptosis is a process of programmed cell death and plays a central role in the development of multicellular organisms. It is a highly regulated process and induces cell death by activating caspases, which are the members of cysteine aspartic acid-specific protease (caspase) family. Caspases involved in apoptosis are classified by their mechanism of action as initiator caspases (caspase-2, -8, -9 and -10) and executioner caspases (caspase-3, -6, and -7). Inhibition of apoptosis results in number of cancers, autoimmune diseases, inflammatory diseases and viral infection. To identify small molecule compounds that induce apoptosis, a homogeneous, luminescent Caspase-Glo 3/7 assay was used. Wild type HepG2 cells were used to screen Tox21 libraries for identifying caspase-3/7 activity inducers. Also cytotoxicity of the compounds was tested in parallel by measuring the cell viability using CellTiter-Fluor assay system in the same wells.
Tox21 Assay Protocol Summary: HepG2 cells were dispensed at 2,000 per well in 5uL of culture medium into white solid bottom 1536-well plates (Corning Life Sciences, Corning, NY) using a Multidrop Combi (Thermo Scientific, Waltham, MA) dispenser. The assay plates were incubated at 37 C and 5% CO2 for 5hr, and then 23nL of compounds dissolved in DMSO and positive control were transferred using a Pintool station ([…], San Diego, CA). The assay plates were incubated at 37C and 5% CO2 for 17hr. For cytotoxicity read, after 16hr incubation at 37C, 1uL CellTiter-Fluor reagent (Promega Corporation, Madison, WI) was added to each well of the assay plates using Flying Reagent Dispenser (FRD, Aurora Discovery, San Diego, CA). After 1hr incubation at 37C and 5% CO2, the fluorescence signal was quantified using a ViewLux plate reader (PerkinElmer, Shelton, CT).
A general note: Quantitative high-throughput screening tests each substance at several concentrations.
Take `C#C[C@]1(O)CC[C@H]2[C@@H]3CCC4=CC(=O)CC[C@@H]4[C@H]3CC[C@@]21CC`: the Potency result is “inactive”. For `COc1cc(O)c(C(=O)c2ccccc2)cc1S(=O)(=O)O`, the Potency result is “inactive”. As for `Cc1c(N(C)CS(=O)(=O)O)c(=O)n(-c2ccccc2)n1C`, the Potency result is “inactive”. Still for that read-out and setting: the value for `CCOC(=O)C(C)(C)Oc1ccc(Cl)cc1` was “inactive”; that for `CCCCNC(=O)NS(=O)(=O)c1ccc(N)cc1` was “inactive”; that for `COC(=O)C1CCC(C(=O)OC)CC1` (stereo not given) was “inactive”. On the same count and under the same terms, the result for `NC(=O)NO` reads “inactive”. For `O=C1OC(c2ccc(O)cc2)(c2ccc(O)cc2)c2ccccc21`, the Potency result was “inactive”. The same measure, in the same setting: the value for `CCCCCCCCOc1ccc(C(=O)c2ccccc2)c(O)c1` was “inactive”; that for `C[C@]12CC[C@@H]3c4ccc(O)cc4CC[C@H]3[C@@H]1CCC2=O` was “inactive”; that for `N[C@@H](Cc1c[nH]c2ccccc12)C(=O)O` was “inactive”. On the same count and under the same terms, the value for `CCN(CC)CCOC(=O)c1ccc(N)cc1` was “inactive”; that for `Cc1cccc(Nc2cc(Cl)nc(SCC(=O)O)n2)c1C` was “inactive”. Same read-out and setting: the result for `Cc1c(N(C)C)c(=O)n(-c2ccccc2)n1C` reads “inactive”. For the compound `C[C@]12CC[C@@H]3c4ccc(O)cc4C[C@@H](CCCCCCCCCS(=O)CCCC(F)(F)C(F)(F)F)[C@H]3[C@@H]1CC[C@@H]2O` (stereo not given in full), the Potency result was “inactive”.

Turning to `CC(C)(C)CC(C)(C)c1ccc(O)c(-n2nc3ccccc3n2)c1`, the Potency entry was “inactive”. Still for that read-out and setting: the result for `CCCCCCCC(=O)OCC(O)CO` (stereo not given) reads “inactive”; that for `Cc1cccc2ccccc12`, “inactive”. Take `O=c1c(-c2ccc(O)cc2)coc2cc(O)cc(O)c12`: the “activity change, negative = cytotoxicity” value was -0.117% [at 42.5 µM] (inactive).

As for `NC(=O)N/N=C/c1ccc([N+](=O)[O-])o1`, the Potency entry was “inactive and 58.4 µM (active)”. Still for that read-out and setting: the value for `CC(=O)Oc1ccccc1C(=O)O` was “inactive”; that for `CC(C)(C)NCC(O)c1ccc(O)c(CO)c1` (stereo not given) was “inactive”; that for `COCCOCCOC` was “inactive”. As for `O=C(O)CN(CC(=O)O)CC(=O)O`, the Potency entry is “inactive”. For `CC(O)COc1ccccc1` (stereo not given), the Potency entry is “inactive”. On the same count and under the same terms, the value for `CC1(C)O[C@@H]2[C@@H](CO[C@@]3(COS(N)(=O)=O)OC(C)(C)O[C@@H]23)O1` was “inactive”; that for `COc1cc(C=O)ccc1O` was “inactive”; that for `COc1ccc(C(=O)c2ccccc2)c(O)c1` was “inactive”.

For the compound `NC(=O)N1c2ccccc2C=Cc2ccccc21`, the Potency entry is “inactive”.

For the compound `COC(=O)c1ccc(C=O)cc1`, the “activity change, negative = cytotoxicity” value was 10.5% (inactive). Regarding `CC1=NN(c2ccccc2)C(=O)C1`, the Potency result is “inactive”. Still for that read-out and setting: the value for `O=C(O)Cc1cccc2ccccc12` was “inactive”; that for `Oc1cccc(O)c1` was “inactive”. As for `COc1cc2c(c(OC)c1OC)-c1ccc(OC)c(=O)cc1[C@@H](NC(C)=O)CC2`, the Potency result was “inactive”. Consider `Cn1cnc2c1c(=O)[nH]c(=O)n2C`, for which the Potency result was “inactive”. As to `O=c1cc[nH]c(=O)[nH]1`, the Potency entry was “inactive”. As for `CCn1cc(C(=O)O)c(=O)c2ccc(C)nc21`, the Potency result is “inactive”.

As for `C=CCOC(=O)CC(C)C`, the Potency result is “inactive”. In the case of `COc1ccc(O)cc1`, the Potency entry was “inactive”.

Regarding `CC(=O)c1ccc(S(=O)(=O)NC(=O)NC2CCCCC2)cc1`, the Potency result is “inactive”.
